# Screens as filed in PubChem.
# In the library only some 8.7% were active in any assay of this set; here they are far more common.
# JMJD2A Tudor inh: blocks the human JMJD2A Tudor domain. AlphaScreen JMJD2A-Tudor / H3K4me3 peptide binding. Potency, µM (doses to about 114 µM), without a hit: top-dose activity change, negative = inhibition, usual class: inhibitors. 390,000 tested, 4.4% active; also: % is scaled to controls: 0 for no effect and ±100 for the full control effect; nearly all actives have a fitted effect of over 50% in size
# HP1b chromo inh: HP1-beta chromodomain-methylated histone interaction inhibition. P83916. AlphaScreen HP1-beta / biotin-H3K9me3 peptide binding. AID 540317. 390,000 tested, 0.56% active. Potency, µM (highest dose often 114 µM), without a hit: top-dose activity change, negative = inhibition, most hits filed as inhibitors; also: nearly all actives have a fitted effect of over 70% in size
# Target sequence (P83916 whole entry, looked up): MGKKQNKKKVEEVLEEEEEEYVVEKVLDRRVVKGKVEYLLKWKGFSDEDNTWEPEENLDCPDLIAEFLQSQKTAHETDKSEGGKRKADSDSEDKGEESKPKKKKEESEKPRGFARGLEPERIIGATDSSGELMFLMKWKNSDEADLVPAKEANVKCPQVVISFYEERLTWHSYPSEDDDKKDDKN
#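 Compound inhibition of the preformed complex between 50 nM HP1-beta and 50 nM biotinylated H3K9me3 peptide was read by AlphaScreen. Buffer was PBS pH 7.4 with 0.01% Tween-20. Incubations ran 30 min at room temperature, with 10 ug/mL donor/acceptor beads.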
# BAZ2B block: blocks human BAZ2B. Q9UIF8. AlphaScreen BAZ2B-H3K14Ac peptide displacement. Potency, µM (series often up to 114 µM), inactives show top-dose activity change, negative = inhibition, actives largely listed as inhibitors. 360,000 tested, 4.4% active; also: % is scaled to controls: 0 for no effect and ±100 for the full control effect; nearly all actives have a fitted effect of over 60% in size
#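 Compounds, titrated to a top concentration of 110 uM, were incubated 30 min at room temperature with preformed BAZ2B/acetyl-K14 H3 peptide complex (50 nM each). Proximity signal was measured by AlphaScreen after 20 min with beads.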
# ALOX12 inh: inhibitors of human 12S-lipoxygenase ALOX12; P18054; purified 12hLO, xylenol orange hydroperoxide absorbance; Potency, µM (doses to about 108 µM), for the others: at the highest dose activity change, negative = inhibition, hits mostly inhibitors; 580,000 tested, 1.1% active; AID 1671190; also: % is scaled to controls: 0 for no effect and ±100 for the full control effect
#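 Purified human 12hLO (150 nM final) in 25 mM Hepes, 0.01% Triton X-100, pH 7.0 was preincubated 15 min at room temperature with compound. Then 40 uM arachidonic acid was added, 30 min. Hydroperoxide was read by Fe-XO absorbance ratio 573/405 nm.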
# G9a inh: G9a (human) methyltransferase inhibition. Q96KQ7. G9a H3K9 monomethylation, AlphaScreen, 2 h. Potency, µM (top dose mostly 102 µM), for the others: top-dose activity, negative = inhibition, hits mostly inhibitors. 350,000 tested, 8.8% active; also: % is scaled to controls: 0 for no effect and ±100 for the full control effect; nearly all actives have a fitted effect of over 75% in size
# Target sequence (Q96KQ7 913-1193 limits assumed): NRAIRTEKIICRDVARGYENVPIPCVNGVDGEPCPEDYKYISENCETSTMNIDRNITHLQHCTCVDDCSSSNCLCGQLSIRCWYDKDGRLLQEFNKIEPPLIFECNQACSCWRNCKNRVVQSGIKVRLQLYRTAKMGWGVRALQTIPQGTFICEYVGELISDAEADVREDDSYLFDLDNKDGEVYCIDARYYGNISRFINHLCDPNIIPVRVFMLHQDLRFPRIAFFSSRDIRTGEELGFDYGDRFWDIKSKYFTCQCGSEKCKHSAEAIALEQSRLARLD
#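 Step 1: enzyme (final 20 nM) with compound, 15 min RT. Step 2: substrate peptide 500 nM and SAM 20 uM, 2 h RT. Step 3: anti-H3K9me1 antibody and AlphaScreen beads, 10 min, then plate read.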
# Sfp PPTase inh: inhibitors of Bacillus subtilis Sfp phosphopantetheinyl transferase; AID 1490; 310,000 tested, 3.5% active; Biochemical Sfp PPTase activity, qHTS; Potency, µM, inactives show largest response in the series, negative = inhibition, hits mostly inhibitors; Q9F4F7;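 also: the enzyme is Sfp with the accession as filed and its product quenches rhodamine fluorescence; 0% = enzyme reaction without inhibitor and -100% = no enzyme wells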
#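 Fluorescence-quenching assay with 15 nM Sfp, 5 uM rhodamine-CoA and 12.5 uM BHQ-2-labelled ybbR peptide in pH 7.6 Hepes/MgCl2 buffer. Enzyme was pre-incubated with compound for 15 min at room temperature. Rate was taken from the 30-min fluorescence change (525/598 nm).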
# * marks the source's active call; other numbers are inactive results; i = inactive; u = inconclusive; x = not tested or not shown; [ ] = dose if it differs, or a comment. Calls follow the shape of the dose curve; as a rule, active = well fitted curve in the direction sought with a large enough effect; inconclusive = small, poorly fitted or top-dose-only effect, or another doubt; inactive = no such curve, though single readings can be large; an effect the other way counts as inactive or inconclusive. Potency is read from the fitted curve at half-maximal effect.
SMILES,JMJD2A Tudor inh,HP1b chromo inh,BAZ2B block,ALOX12 inh,G9a inh,Sfp PPTase inh
Cc1cc(N2CCC(C)CC2)nc2ccc(NC(=O)c3ccccc3)cc12,x,x,x,-25.3%,x,x
COc1cccc(NC(=O)Cn2c(N3CCN(c4ccccc4)CC3)nc(C)cc2=O)c1,x,x,x,-14.2%,x,x
Cc1ccc(-c2nc3cc(NC(=O)c4cc(Br)ccc4Cl)ccc3o2)cc1,-11.8%,0.0%,u,39.8µM*,u,x
CS(=O)(=O)c1nc(S(=O)(=O)c2ccc(Cl)cc2)c(NCc2ccccc2)s1,x,x,x,-19.3%,x,x
CCN(CC)CCOc1cccc(C(C)C)c1,6.31µM*,u,u,u,u,-6.5%
CCn1c(-n2nc(C)cc2C)nc2c1c(=O)n(CCN1CCCCC1)c(=O)n2C,x,x,x,4.8%,x,x
CC(C)N1CCN(C(=O)CCC2CCN(S(=O)(=O)c3ccccc3F)CC2)CC1,x,x,x,4.8%,x,x
CCCOc1ccc(Cl)cc1CNc1ccccc1,57.0%,52.4%,35.3%,-14.2%,205.8%,-1.5%
Cc1ccc(S(=O)(=O)Nc2ccc(N3CCOCC3)cc2)cc1C,u,-11.4%,-22.4%,3.8%,44.7µM*,0.1%
O=C(NC1CCCC1)C(c1cccnc1)N(C(=O)c1csnn1)c1ccccc1Cl (centres undefined),50.1µM*,13.6%,6.9%,19.4%,19.8%,7.4%
Cc1cc(C)cc(NC(=O)CN2CCc3ccccc3C2)c1,39.8µM*,-44.5%,31.6µM*,-15.5%,26.9%[0.501 µM],-8.5%
Cn1c(CCCNC(=O)c2ccccc2)nc2ccccc21,-7.9%,40.2%,-3.4%,18.6%,9.2%[59 µM],1.6%
COc1ccc(-c2ncccc2O)cc1,-4.1%,13.2%,-1.5%,0.0%,0.8%,7.1%
CCOC(=O)c1ccc(N=Cc2nc(-c3ccccc3)oc2OC(C)=O)cc1,-6.8%,39.4%,-25.5%,u,7.94µM*,-8.5%
CCC(c1cccnc1)N(C)C(=O)c1cc(COc2ccccc2)[nH]n1 (centres undefined),x,x,x,56.1%,x,x
CCn1c2ccccc2c2cc(/C=N/n3cnnc3)ccc21,-18.3%,15.3%,1.7%,0.4%,12.8%[59 µM],-8.3%
O=C(O)C1Nc2c(Cl)cc(Cl)cc2C2C=CCC12 (centres undefined),22.4µM*,28.2µM*,25.1µM*,x,x,u
CCOC(=O)C1C(c2ccc3c(c2)OCO3)NC(=O)NC1(O)C(F)(F)F (centres undefined),17.8µM*,-4.3%,12.1%,0.0%,-3.8%[2.33 µM],-5.1%
CCc1nc(CCNC(=O)CC2COCCN2S(=O)(=O)C2CC2)no1 (centres undefined),x,x,x,65.9%,x,x
CC1Cc2ccccc2N1C(=O)CNc1cccc(S(=O)(=O)N2CCCC2)c1 (centres undefined),6.31µM*,-21.9%,u,-25.2%,50.1µM*,2.4%
Cc1ccc(C(=O)N/N=C/C=C/c2ccccc2)cc1,1.4%,31.1%,-31.8%,7.8%,3.7%,14.9%
CCCSc1nn(CCN(C)C)c2nc3sc(C)c(CC)c3c(=O)n12,x,x,x,6.2%,x,x
Cc1ccc(-c2csc3nnc(SCC(=O)Nc4nsc(-c5ccccc5)n4)n23)cc1,-12.2%,8.7%,-6.5%,-0.2%,-1.9%[59 µM],-2.2%
CS(=O)(=O)Nc1nnc(SCC(=O)N(c2ccccc2)c2ccccc2)s1,-12.8%,24.7%,-30.9%,-18.9%,50.1µM*,4.7%
COc1ccc(CN(C)C(=O)CNC(=O)c2sc3ccccc3c2Cl)c(OC)c1OC,89.1µM*,-16.7%,x,1.4%,x,x
SMILES,JMJD2A Tudor inh,HP1b chromo inh,BAZ2B block,ALOX12 inh,G9a inh,Sfp PPTase inh
CCOC(=O)C(Cc1ccc(O)cc1)NC(=O)c1cc2c(cn1)[nH]c1ccccc12 (centres undefined),x,x,x,-2.7%,x,x
CC(C)C(=O)N(Cc1cc(=O)[nH]c2ccccc12)c1ccccc1,-13.7%,14.9%,-14.4%,-19.3%,u,7.8%
COc1cccc(CNc2ccc(C)c(Cl)c2)c1,-1.4%,54.8%,-2.1%,-2.4%,x,-6.3%
C/C(=N\Nc1ccc2nncn2n1)c1ccccn1,22.4µM*,27.5%,8.91µM*,i,4.5%,3.9%
CCCS(=O)(=O)N1CCC2(CC1)CC(N1CCN(C(C)=O)CC1)CCO2 (centres undefined),x,x,x,82.5%,x,x
O=c1[nH]c(Cc2cccs2)nc2scc(-c3ccc(Cl)cc3)c12,-4.8%,8.7%,-1.5%,-16.7%,x,8.6%
COc1ccc(-c2csc(N3N=C(C)CC3c3ccc(OC)c(OC)c3)n2)cc1OC (centres undefined),x,x,x,0.9%,x,x
CCOP(=O)(OCC)c1nc(-c2ccc([N+](=O)[O-])cc2)oc1NCc1ccccc1,x,x,x,-41.0%,x,x
CCN(Cc1ccccc1)S(=O)(=O)c1ccc(C(=O)N(CCCN(C)C)c2nc3cc(C)cc(C)c3s2)cc1,u,u,u,u,25.1µM*,x
O=C(Cn1cnc2cc(Cl)ccc2c1=O)N(C1CCCC1)C1CCS(=O)(=O)C1 (centres undefined),x,x,x,-0.6%,x,x
CONC(=O)COc1ccc(C(C)(C)C)cc1,x,x,x,0.0%,x,x
CCOC(=O)CN1C(=O)CC(c2ccc([N+](=O)[O-])cc2)C1=O (centres undefined),-3.3%,28.5%,-2.2%,83.0%,44.7µM*,6.0%
NC(C(=O)O)C(O)C(=O)O (centres undefined),x,x,x,x,x,8.7%
Cc1ccc(-c2nc3ccccc3nc2Cl)cc1,25.5%,71.0%,9.1%,0.8%,21.1%,18.2%
CN(Cc1ccc(F)cc1F)C(=O)c1cc(Br)ccc1O,x,x,x,10µM*,x,x
COc1ccc(C(=O)NC2CCN(c3ccc(=O)n(C)n3)CC2)c(OC)n1,x,x,x,32.6%,x,x
Cc1ccc(S(=O)(=O)N2CC(c3nc(-c4ccncc4)no3)C2)cc1Cl,x,x,x,35.0%,x,x
CCCCn1c(N)c(N(CCOC)C(=O)CSCc2ccc(Cl)c(Cl)c2)c(=O)[nH]c1=O,-8.3%,5.5%,1.2%,u,56.2µM*,x
Cc1noc(C)c1[S+](=O)([O-])N1CC2ON=C(C(=O)O)C2C1 (centres undefined),x,x,x,0.2%[12.5 µM],x,x
O=C(Nc1cccc(-c2nnc3n2CCCC3)c1)c1ccc(F)cc1F,x,x,x,11.2%,x,x
Cc1cc(NS(=O)(=O)c2ccccc2)cc(Cl)c1O,89.1µM*,-26.1%,12.0%,u,2.24µM*,79.4µM*
CCn1ncc(CNC(=O)CCCSc2nc(-c3ccco3)cc(C(F)(F)F)n2)c1C,-6.0%,23.3%,-9.1%,-35.1%,15.8µM*,-23.8%
S=c1[nH]nc(C2CCCCC2)n1/N=C/c1cccc(Br)c1,3.1%,41.4%,3.1%,19.4%,79.4µM*,15.2%
CC(=O)Nc1ccc([C@H]2OCC(=O)N[C@@H]2CO)cc1,x,x,x,57.0%[176 µM],x,x
